Laboratory results: PubChem BioAssay AID624330 (Southern Research Specialized Biocontainment Screening …, 2012)
In all, about 340,000 compounds went through this assay and about 2,100 (0.62%) were called active.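 How the source made its calls: active means first-screen hits whose inhibition reached a set limit at any dose in the follow-up dose series; inconclusive means inhibition above the set first-screen limit but never retested; inactive means the rest.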 A selection follows. Entries with a potency or affinity are not part of this list.

The compounds below were run against Rac GTPase-activating protein 1 (Homo sapiens) (UniProt Q9H0H5) (assay: blockers of MgcRacGAP-driven Rac1 GTP hydrolysis – biochemical, ADP Hunter fluorescence, primary and confirmatory, confirmation (AID 624330;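 further: fluorescence reports GDP produced by GAP-driven GTP hydrolysis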)). Settings: MgcRacGAP-stimulated Rac1 GTP hydrolysis, at 30 µM, stronger effect = higher value, GST-tagged Rac1 F28L mutant substrate.
Sequence of Rac GTPase-activating protein 1 (Homo sapiens) (Q9H0H5 whole entry, looked up): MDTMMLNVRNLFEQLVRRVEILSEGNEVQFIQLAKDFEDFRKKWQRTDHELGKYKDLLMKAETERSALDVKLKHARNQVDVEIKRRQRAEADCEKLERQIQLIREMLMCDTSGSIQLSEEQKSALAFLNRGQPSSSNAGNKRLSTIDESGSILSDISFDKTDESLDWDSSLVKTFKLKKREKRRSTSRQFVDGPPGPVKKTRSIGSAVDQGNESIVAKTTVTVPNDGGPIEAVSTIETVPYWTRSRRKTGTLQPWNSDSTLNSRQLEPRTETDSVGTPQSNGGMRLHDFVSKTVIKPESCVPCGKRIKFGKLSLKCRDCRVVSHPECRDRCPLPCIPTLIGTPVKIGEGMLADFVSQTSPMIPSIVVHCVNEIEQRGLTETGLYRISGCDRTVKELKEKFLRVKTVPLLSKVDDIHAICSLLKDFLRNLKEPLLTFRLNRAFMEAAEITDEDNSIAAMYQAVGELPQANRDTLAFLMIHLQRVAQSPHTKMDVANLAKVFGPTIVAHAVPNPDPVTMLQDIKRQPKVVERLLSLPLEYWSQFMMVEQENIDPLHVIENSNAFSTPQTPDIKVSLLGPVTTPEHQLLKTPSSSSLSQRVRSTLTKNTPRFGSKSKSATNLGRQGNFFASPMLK

inhibition, inactive:
N#CCCNc1ccc(OCCC#N)cc1 11.4%
CCOc1ccc(NCCC#N)cc1 30.3%
CCC(=O)Nc1cccc(C(=O)/C=C/c2cc(Br)ccc2OC)c1 7.87%
CCC(CO)N=C1CC(C)(C)CC(=O)/C1=C(/O)CCCN1C(=O)c2ccccc2C1=O (stereo unspecified) 0.34%
COc1cc2nc(N3CCN(c4cc(C)ccc4C)CC3)nc(N)c2cc1OC 4.78%
COc1cc2nc(N3CCN(C(=O)c4ccco4)CC3)nc(N)c2cc1OC 17.7%
COC(=O)[C@H](CC(C)C)NC(=O)NCCCc1ccccc1 3.77%
O=C(CCNS(=O)(=O)c1cccc2nsnc12)NCCC1=CCCCC1 11.7%
Cc1cccc(OCC(=O)Nc2ccc3c(C)cc(=O)oc3c2)c1 -2.83%
CN1CCN(c2ccc(C(=O)c3ccc(F)cc3)cc2)CC1 12.6%
N#Cc1ccc(N2CCN(c3ccc(F)cc3)CC2)cc1 7.18%
Nc1nc(N2CCN(c3ccc(F)cc3)CC2)n[nH]1 12.1%
Cc1nn(-c2cc(N3CCCCC3)ccc2N)c(=O)c2ccccc12 12.5%
CC(=O)Nc1ccc(N2CCN(C(C)=O)CC2)cc1 8.62%
CN1CCN(S(=O)(=O)c2ccc(N)cc2)CC1 -0.77%
CC(=O)N1CCN(c2ccc([N+](=O)[O-])cc2)CC1 5.88%
Nc1ccc(N2CCCCC2)cc1N1CCCCC1 10.4%
OCC1CCCN(C(=S)NCCc2ccccc2)C1 (stereo unspecified) 2.94%
O=C(Cn1cnc2c(nnn2Cc2ccc(Cl)cc2)c1=O)NC1CCCC1 7.49%
COc1cc(SC)ccc1C(=O)OCC(=O)NCCC1=CCCCC1 -5.82%
C=CCn1c(SC(C)C(=O)NC2CC2)nnc1-c1ccoc1C (stereo unspecified) 4.4%
CCOc1cccc(C(=O)NNC(=O)C2C3C=CC(C3)C2C(=O)O)c1 (stereo unspecified) 5.45%
CCCN1Cc2cccc(C(=O)NCCc3ccccc3)c2C1=O 5.13%
Cc1ccc(-c2nn(-c3ccccc3)cc2C(=O)Nc2ccc(C)c(S(=O)(=O)N3CCOCC3)c2)cc1 -2.39%
COc1ccc(C(CNS(=O)(=O)c2ccccc2)N2CCN(C)CC2)cc1 (stereo unspecified) 1.91%
O=C(c1cccs1)N1CCN(c2ccc(F)cc2)CC1 13.3%
O=C(c1cccs1)N1CCN(c2ccccc2)CC1 -0.45%
O=C(CSc1ccccc1)Nc1ccc(N2CCN(c3ccccc3)CC2)c(F)c1 5.08%
CCN1CCN(c2ccc(NC(=O)c3ccc(Br)o3)cc2)CC1 8.5%
CCN1CCN(c2ccc(NC(=O)Cc3ccccc3)cc2)CC1 6.87%
O=C(Nc1ccc(N2CCN(c3ccccc3)CC2)c(F)c1)C1CC1 5.36%
